# According to PubChem BioAssay (NCATS):
# Results filed as inconclusive are left out. Where a call stands in place of a potency, no number is given. Active and inactive are the calls of the source. Unless noted, calls follow the shape of the dose curve; as a rule, active = well fitted curve in the direction sought with a large enough effect; inconclusive = small, poorly fitted or top-dose-only effect, or another doubt; inactive = no such curve, though single readings can be large; an effect the other way counts as inactive or inconclusive.
# Tests used:
# [1] = Primary qHTS for Vero E6 cytotoxicity: counterscreen for inhibitors of SARS-S pseudo-typed particle cell entry (AID 1479150; calls by dose curve); details: cell viability; series mostly up to 57.1 µM
# [2] = AP1 Signaling Pathway (AID 357; active = well fitted curve in either direction with a large enough effect, not every such curve was filed as active); details: ME-180 AP-1-bla reporter, EGF-induced, beta-lactamase ratio, 5 h; series mostly up to 38 µM
# Outline: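 ME-180 cells with beta-lactamase reporter under AP-1 response element, stimulated with EC50 EGF; compounds tested in titration series, 5 h at 37 °C. CCF4 substrate added 2.5 h at room temperature; 460/530 nm emission ratio gave %activity and AC50.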
# [3] = NFAT Signaling Pathway (AID 444; active = well fitted curve in either direction with a large enough effect, not every such curve was filed as active;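 also: carbachol stimulus at about its EC50 of 1 µM final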); details: Jurkat NFAT-bla M1, carbachol, beta-lactamase ratio, 5 h; at 17.2 µM (top of the series)
# Outline: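 Jurkat cells with NFAT-driven β-lactamase reporter and co-expressed M1 receptor, stimulated with carbachol (final 1 uM, ~EC50), compound titration, 5 h at 37 °C. CCF4 loaded 1 h at RT; 460/530 nm ratio gave %activity and AC50.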
# [4] = Stat Signaling Pathway (AID 446; active = well fitted curve in either direction with a large enough effect, not every such curve was filed as active;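 also: ME-180 cervical cancer cells given 40 pM IL-6 alongside compound; SIE-controlled beta-lactamase reporter measured as 460/530 nm FRET emission ratio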); details: ME-180 SIE beta-lactamase reporter, IL-6 stimulated, 5 h; series mostly up to 38 µM
# Outline: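 Emission at 460 and 530 nm (excitation 405 nm) reports SIE-controlled beta-lactamase in ME-180 cells. Cells received compound with 40 pM IL-6 for 5 hrs at 37 C; data scaled between 300 pM IL-6 and 125 nM JAK-inhibitor controls.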
# [5] = biological target: Glucocorticoid receptor (Homo sapiens) (UniProt P04150); experiment: GR-GFP Redistribution (AID 450;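 active = compounds whose dose series gives a full or clear partial fitted curve of increased nuclear translocation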; also: potency is read from the fitted curve at half-maximal effect); details: U2OS GR-GFP nuclear translocation, laser cytometry, 2 h
# Sequence of Glucocorticoid receptor (Homo sapiens) (P04150 whole entry, looked up): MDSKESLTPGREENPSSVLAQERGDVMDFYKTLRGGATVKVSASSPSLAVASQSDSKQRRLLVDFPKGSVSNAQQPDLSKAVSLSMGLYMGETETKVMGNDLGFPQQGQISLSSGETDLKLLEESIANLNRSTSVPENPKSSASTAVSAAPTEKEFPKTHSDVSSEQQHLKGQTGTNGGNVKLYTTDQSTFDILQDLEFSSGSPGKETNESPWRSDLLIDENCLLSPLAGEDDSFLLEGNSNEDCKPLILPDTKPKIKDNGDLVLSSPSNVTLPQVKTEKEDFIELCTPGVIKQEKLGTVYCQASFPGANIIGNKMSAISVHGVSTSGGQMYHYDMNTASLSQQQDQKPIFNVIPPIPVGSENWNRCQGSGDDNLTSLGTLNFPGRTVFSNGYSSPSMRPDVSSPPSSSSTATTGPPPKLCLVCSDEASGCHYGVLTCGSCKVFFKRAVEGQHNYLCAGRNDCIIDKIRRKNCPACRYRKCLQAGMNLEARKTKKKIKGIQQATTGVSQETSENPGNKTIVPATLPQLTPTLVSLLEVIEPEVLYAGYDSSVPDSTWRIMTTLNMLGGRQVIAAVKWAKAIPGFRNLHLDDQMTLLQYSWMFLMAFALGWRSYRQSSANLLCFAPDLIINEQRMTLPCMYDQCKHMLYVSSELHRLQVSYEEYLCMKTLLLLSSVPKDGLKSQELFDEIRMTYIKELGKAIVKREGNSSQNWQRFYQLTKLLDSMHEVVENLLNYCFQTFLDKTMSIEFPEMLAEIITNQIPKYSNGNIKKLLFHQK
# [6] = qHTS Assay for Identification of Small Molecule Agonists for Hypoxia Response Element Signaling Pathway (AID 914; active = well fitted activation curve with a large enough effect in the signal ratio, with a control signal flat, not every such curve was filed as active; the % refers to the signal ratio); details: ME-180 (cervical carcinoma) HRE-bla reporter, beta-lactamase ratio, CoCl2, 17 h; activation: stronger effect = higher value
# Outline: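 In Opti-MEM containing 0.5% dialyzed FBS and 10 mM HEPES, ME-180 HRE-bla cells received a compound titration and EC50 CoCl2. They were incubated 17 hours, then CCF4-loaded 2.5 hours at room temperature before ratio reading.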
# [7] = G06 Cancer Cell Toxicity qHTS against the NCATS CANVASS Library (AID 1347368); details: G06 dog glioma cells, viability ATP luminescence, 72 h; series mostly up to 46.1 µM; also: potency is read from the fitted curve at half-maximal effect; nearly all actives have a fitted effect of over 60% in size
# Outline: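 ATP luminescence (CellTiterGlo) readout of cytotoxicity. Canine G06 glioma cells, 500/well, 72 hr incubation at 37C with compounds; bortezomib titration served as control.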
# [8] = A2780 Cisplatin Sensitive Ovarian Cancer Cell Toxicity qHTS against the NCATS CANVASS Library (AID 1347353); details: A2780 ovarian cancer viability, ATPLite luminescence, 72 h; series mostly up to 46.1 µM; also: nearly all actives have a fitted effect of over 60% in size
# Outline: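 750 cells/well, 4 h settle; 11-pt cpd titration; 72 h, 37 °C, 5% CO2; ATPLite 10 min RT; luminescence read.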
# [9] = HEK-293 Cancer Cell Toxicity qHTS against the NCATS CANVASS Library (AID 1347355); details: HEK-293 viability, CellTiter-Glo luminescence, 72 h; series mostly up to 46.1 µM; also: nearly all actives have a fitted effect of over 65% in size
# Outline: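 1000 cells/well, 4 h pre-incubation 37 °C/5% CO2; 11-pnt titration; 72 h; CellTiter-Glo 15 min RT, luminescence.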
# [10] = qHTS for ATAD5 Antagonist screened against the NCATS CANVASS Library (AID 1347370); details: HEK293T-ATAD5-luc, 5-FUrd stimulated, luminescence, 16 h; series mostly up to 46.1 µM;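 also: HEK293T cells carrying an ATAD5 luciferase reporter co-treated with 10 µM 5-fluorouridine; nearly all actives have a fitted effect of over 65% in size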
# Outline: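 HEK293T-ATAD5 luc reporter, 2000 cells/well; 5hr attach; cpd + 10 uM 5-FUrd; 16hr 37C, 5% CO2. Readouts: CellTiter-Fluor fluorescence (1hr), then Amplite luciferase luminescence (30min RT).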
# [11] = qHTS for inhibitors of ER calcium dysfunction: SERCaMP assay screened against the NCATS CANVASS Library (AID 1347393); details: SH-SY5Y GLuc-SERCaMP secretion, thapsigargin, luminescence; series mostly up to 76.6 µM;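 also: lower secreted reporter signal means inhibitor of ER calcium depletion; nearly all actives have a fitted effect of over 40% in size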
# Outline: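 SH-SY5Y GLuc-SERCaMP, 1000 cells/well, 4 h attach; cpd 16 h, 37C/5% CO2; thapsigargin (added as 6x 600 nM) 4 h; coelenterazine; luminescence. Reduced reporter release = ER Ca stabilization.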
# [12] = qHTS assay to identify inhibitors of the type 1 interferon - major histocompatibility complex class I in skeletal muscle: Counter screen cell viability and HiBit confirmation (AID 1347412); details: iHSKM muscle cells + IFN-b, HiBiT or CellTiter-Glo, 24 h; Potency: HiBiT; Viability, at 45.9 µM (top of the series); also: nearly all actives have a fitted effect of over 60% in size
# Outline: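 Luminescence read-out: Nano-Glo HiBiT lytic signal from C-terminally HiBiT-tagged HLA-B in CRISPR-edited human myoblasts, plus CellTiter Glo ATP as viability counter screen. IFN-beta 4.0 ng/ml; 24 hrs treatment at 37 C, 5% CO2.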
# [13] = Primary qHTS to identify inhibitors of SARS-CoV-2 cell entry (AID 1645846; calls by dose curve; also: nearly all actives have a fitted effect of over 45% in size); details: SARS-CoV-2 pseudovirus cell entry assay, luminescence; activity change, negative = inhibition: at 57.1 µM (top of the series) unless noted; series mostly up to 57.1 µM
# Outline: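 Inhibition of spike-mediated entry was scored in human ACE2-transfected Expi293F cells. Particles were MLV-pseudotyped with Wuhan-Hu-1 S carrying a 19-aa C-terminal deletion; signal was luciferase after two days, scaled between spike PP and fusion-protein-free PP.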
# [14] = biological target: N-terminal Xaa-Pro-Lys N-methyltransferase 1 (Homo sapiens) (UniProt Q9BV86); experiment: Confirmatory qHTS for Inhibitors of N-terminal methyltransferase 1 (NTMT1): MTaseGlo Assay (AID 1645874); details: NTMT1 enzyme, MTase-Glo SAH luminescence; also: potency is read from the fitted curve at half-maximal effect; nearly all actives have a fitted effect of over 65% in size
# Sequence of N-terminal Xaa-Pro-Lys N-methyltransferase 1 (Homo sapiens) (Q9BV86 whole entry, looked up): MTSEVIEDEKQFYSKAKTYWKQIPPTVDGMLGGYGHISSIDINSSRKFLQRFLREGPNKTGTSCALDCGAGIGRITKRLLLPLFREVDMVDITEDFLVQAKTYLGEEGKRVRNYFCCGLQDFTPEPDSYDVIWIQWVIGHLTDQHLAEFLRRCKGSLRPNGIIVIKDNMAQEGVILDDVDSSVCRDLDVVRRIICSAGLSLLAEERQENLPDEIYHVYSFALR
# Outline: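 Enzyme mix (125 nM NTMT1, 100 uM SAM) + compound, 15 min RT; + 1 uM SPKRIA, 30 min RT, dark; MTase-Glo reagent 30 min, detection solution 30 min; luminescence. % inhibition vs no-enzyme/DMSO controls, 4-parameter Hill fit.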
# Furin (Homo sapiens) = Furin (Homo sapiens) (UniProt P09958); experiment: Furin counterscreen qHTS for Zika virus inhibitors (AID 1347149); details: furin enzymatic counterscreen, fluorogenic substrate; series mostly up to 57.5 µM;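 also: purified recombinant full-length human furin enzyme at 5 nM; fluorescence gain from furin cutting a BOC-RVRR-AMC peptide substrate over 15 min; top concentration of the series differs between compounds; nearly all actives have a fitted effect of over 70% in size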
# Sequence of Furin (Homo sapiens) (P09958 whole entry, looked up): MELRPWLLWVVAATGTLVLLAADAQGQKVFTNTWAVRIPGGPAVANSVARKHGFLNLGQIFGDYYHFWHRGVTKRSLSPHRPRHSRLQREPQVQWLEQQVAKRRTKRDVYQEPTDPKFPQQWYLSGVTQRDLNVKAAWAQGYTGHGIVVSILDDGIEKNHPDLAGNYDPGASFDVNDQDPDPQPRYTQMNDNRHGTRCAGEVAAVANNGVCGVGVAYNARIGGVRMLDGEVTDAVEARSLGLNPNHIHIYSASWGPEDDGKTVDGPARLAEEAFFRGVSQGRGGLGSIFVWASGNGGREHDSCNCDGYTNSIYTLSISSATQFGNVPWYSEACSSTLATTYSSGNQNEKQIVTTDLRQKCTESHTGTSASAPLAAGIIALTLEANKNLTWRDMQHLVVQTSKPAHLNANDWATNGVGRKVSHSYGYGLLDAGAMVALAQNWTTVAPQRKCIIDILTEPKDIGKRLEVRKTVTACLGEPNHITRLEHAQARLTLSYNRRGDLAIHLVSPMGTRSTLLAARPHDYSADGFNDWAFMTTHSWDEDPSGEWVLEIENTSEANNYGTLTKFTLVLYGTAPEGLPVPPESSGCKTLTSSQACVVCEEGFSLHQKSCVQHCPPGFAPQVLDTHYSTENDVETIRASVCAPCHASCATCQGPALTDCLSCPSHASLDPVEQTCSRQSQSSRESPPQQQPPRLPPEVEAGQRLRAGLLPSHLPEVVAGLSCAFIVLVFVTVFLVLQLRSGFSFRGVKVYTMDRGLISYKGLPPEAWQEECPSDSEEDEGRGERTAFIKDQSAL
# Outline: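 Counterscreen measures cleavage of 2 microM BOC-RVRR-AMC, below its ~15 microM Km, by 5 nM full-length human furin at pH 7.0 after a 15-min compound preincubation. Inhibition derives from the 15-min fluorescence increase at 37C.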
# [15] = test system: Zika virus NS2B-NS3 protease (linked construct); experiment: Confirmatory screen NINDS AMC qHTS for Zika virus inhibitors (AID 1347152); details: Purified linked NS2B-NS3, AMC substrate fluorescence; series mostly up to 56.6 µM;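 also: AMC fluorescence gain from cleaved Bz-Nle-KRR-AMC substrate over 15 min; top concentration of the series differs between compounds; nearly all actives have a fitted effect of over 70% in size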
# Outline: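 Enzyme (1 nM, linked construct) was preincubated with compound for 15 minutes at room temperature in 10 mM Tris-HCl pH 8.0 with 0.01% Tween 20. Bz-Nle-Lys-Arg-Arg-AMC was then added to 10 microM, and AMC fluorescence was recorded immediately and after 15 minutes.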
# [16] = test system: Zika virus NS2B-NS3 protease (unlinked complex); experiment: Confirmatory screen GU AMC qHTS for Zika virus inhibitors (AID 1347153); details: Recombinant NS2B-NS3 protease, AMC substrate fluorescence; series mostly up to 57.1 µM; also: nearly all actives have a fitted effect of over 70% in size
# Outline: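 Fluorescence change (ex 340/em 450 nm) over 15 min, ~20% substrate conversion, normalized to no-inhibitor and no-enzyme controls, then Hill-fitted. Unlinked protease at 25 nM; AMC peptide 10 µM.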
# [17] = Confirmatory screen GU Rhodamine qHTS for Zika virus inhibitors qHTS (AID 1347157); details: purified enzyme assay, Rhodamine110 substrate fluorescence, 15 min; series mostly up to 114 µM; also: potency is read from the fitted curve at half-maximal effect; nearly all actives have a fitted effect of over 70% in size
# Outline: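 Compounds, tested up to 114 microM, were incubated for 15 minutes with 25 nM unlinked NS2B-NS3 protease at pH 8.0. Cleavage of 1.5 microM Rhodamine110 substrate was then followed by fluorescence for 15 minutes.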
# [18] = Confirmatory screen NINDS Rhodamine qHTS for Zika virus inhibitors (AID 1347161); details: purified enzyme assay, Rhodamine110 substrate fluorescence, 15 min; series mostly up to 114 µM; also: potency is read from the fitted curve at half-maximal effect; nearly all actives have a fitted effect of over 60% in size
# Outline: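 Purified linked NS2B-NS3 protease (NS2B hydrophilic domain joined to NS3 protease by flexible linker), 25 nM in 10 mM Tris-HCl pH 8.0, 0.01% Tween 20. Compounds titrated, 15 min preincubation at room temperature; 1.5 microM Rhodamine110 substrate, FITC fluorescence change over 15 min.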
# [19] = HepG2 cells viability qHTS for Zika virus inhibitors (AID 1347168); details: Zika counter-screen; series mostly up to 45.9 µM
# Outline: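 qHTS titration; 24-48 h compound exposure, 37 degrees C/5% CO2; DMEM, 4% FBS; CellTiter Glo ATP luminescence.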
compound,measurement,setting,value
CN1CCC2=C(C1)c1ccccc1Cc1ccccc12,outcome,[1],inactive
CN(C)[C@@H]1C(=O)C(C(N)=O)=C(O)[C@@]2(O)C(=O)C3=C(O)c4c(O)ccc(Cl)c4[C@@](C)(O)C3C[C@@H]12 (stereo not given in full),outcome,[2],inactive
same,"activity change, negative = inhibition",[3],0.867% (inactive)
same,outcome,[4],inactive
same,Potency,[5],> 20.6 µM (inactive)
same,activation,[6],4.51% (inactive)
CN1C(=O)[C@]23CC4C(C)(C)[C@@]5(C[C@@]41CN2CC[C@@]3(C)O)C(=O)Nc1c5ccc2c1OC=CC(C)(C)O2 (stereo not given in full),Potency,[7],7.43 µM (active)
C/C=C1/CN2CC[C@]34C(=Nc5ccccc53)[C@@H]2C[C@@H]1[C@H]4C(=O)OC,Potency,[8],inactive
same,Potency,[9],inactive
same,Potency,[10],inactive
same,Potency,[11],inactive
C[C@H](Nc1ncnc2nc[nH]c12)c1nc2ccc(F)cc2c(=O)n1-c1ccccc1,Potency,[12],inactive
NC(=O)[C@@H](CC1CC1)[C@@H](CCC(F)(F)F)C(=O)N[C@H]1N=C(c2ccccc2)c2cccc(F)c2NC1=O,"activity change, negative = inhibition",[13],-2.84%
C[C@H]1CCC[C@H](O)CCC/C=C/c2cc(O)cc(O)c2C(=O)O1,Potency,[14],1 µM (active)
CC/C=C/C=C/C1(C)OC(OC)=C(C(=O)C2C(C)C(=O)c3cc(OC)c(O)c(O)c3C2(C)O)C1=O (stereo not given),Potency,Furin (Homo sapiens),inactive
same,Potency,[15],inactive
same,Potency,[16],inactive
same,Potency,[17],9.61 µM (active)
same,Potency,[18],6.81 µM (active)
same,Potency,[19],inactive
